In the library only some 3.3% were active in any assay of this set; here they are far more common.
12-hLO inh – 12-hLO (ALOX12) enzyme inhibition | P18054 | hit rate 0.12% among 150,000 | Potency, µM (highest dose often 57.1 µM), without a hit: at the highest dose activity change, negative = inhibition, hits mostly inhibitors | purified 12-hLO, xylenol orange hydroperoxide absorbance | AID 1452; further: potency means the concentration at half of the fitted maximal effect; on the % scale 0 is the no-effect control and ±100 the full control effect; nearly all actives have a fitted effect of over 55% in size
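Purified human 12hLO (150 nM), preincubated 15 min with compound, then 40 uM arachidonic acid for 30 min, room temperature, Hepes pH 7.0 with 0.01% Triton X-100. Hydroperoxide detected by ferrous iron/xylenol orange; 573/405 nm absorbance ratio gives reaction progress.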
IMPase inh – cell-permeable inhibitors of inositol monophosphatase (IMPase); CHO-M1 cells, IP1 accumulation, HTRF TR-FRET ratio; inhibition (IP1 accumulation), % at 46.1 µM; 120,000 tested, under 10 active; active means well fitted curve in the direction sought with a large enough effect in the signal ratio, not every such curve was filed as active; inconclusive means small, poorly fitted or top-dose-only effect, or a change in a side signal; inactive means no such curve, though single readings can be large or run the other way; the % refers to the signal ratio;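 further: cells stimulated with carbachol in lithium chloride buffer; plate controls were DMSO basal wells for no effect and reference inhibitor wells for full effect; higher means more IMPase inhibition seen as more IP1 and lower FRET ratio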
Target sequence (P97697 whole entry, looked up): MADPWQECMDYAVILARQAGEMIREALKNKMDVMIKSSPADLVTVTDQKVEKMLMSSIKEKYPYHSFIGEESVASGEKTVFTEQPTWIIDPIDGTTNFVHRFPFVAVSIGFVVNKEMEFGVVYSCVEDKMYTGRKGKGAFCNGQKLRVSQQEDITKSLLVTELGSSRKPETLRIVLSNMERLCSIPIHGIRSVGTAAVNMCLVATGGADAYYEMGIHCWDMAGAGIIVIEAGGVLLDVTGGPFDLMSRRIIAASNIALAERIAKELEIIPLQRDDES
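Carbachol-driven Gq signalling in CHO-M1 cells (2000/well) generates IP1. Compounds that block IMPase raise IP1 and so reduce the FRET signal from Eu-anti-IP1 and d2-IP1 after a 10 min room-temperature lysis.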
HTT aggregate – inhibitors of mutant huntingtin aggregate formation in PC12 cells; PC12 HttQ103-GFP aggregates, Acumen cytometry, 40 h; Potency, µM (series often up to 46.1 µM), for the others: at the highest dose activity change, negative = inhibition, hits mostly inhibitors; hit rate 1.1% among 220,000; AID 1688; further: potency means the concentration at half of the fitted maximal effect; on the % scale 0 is the no-effect control and ±100 the full control effect; nearly all actives have a fitted effect of over 60% in size
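PC12/HTTQ103-GFP, ecdysone-inducible; teb 100 nM; cpd qHTS titration; GFP aggregates read on laser cytometer, Ex 488/Em 500-530 nm.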
NPSR antagonist – antagonists of human neuropeptide S receptor cAMP signaling. CHO-NPSR cells, cAMP TR-FRET, antagonist mode. Potency, µM (doses to about 38.3 µM), without a hit: at the highest dose activity change, negative = inhibition, actives largely listed as inhibitors. Q6W5P4. hit rate 1% among 220,000; further: potency means the concentration at half of the fitted maximal effect; on the % scale 0 is the no-effect control and ±100 the full control effect; nearly all actives have a fitted effect of over 50% in size
Target sequence (Q6W5P4 whole entry, looked up): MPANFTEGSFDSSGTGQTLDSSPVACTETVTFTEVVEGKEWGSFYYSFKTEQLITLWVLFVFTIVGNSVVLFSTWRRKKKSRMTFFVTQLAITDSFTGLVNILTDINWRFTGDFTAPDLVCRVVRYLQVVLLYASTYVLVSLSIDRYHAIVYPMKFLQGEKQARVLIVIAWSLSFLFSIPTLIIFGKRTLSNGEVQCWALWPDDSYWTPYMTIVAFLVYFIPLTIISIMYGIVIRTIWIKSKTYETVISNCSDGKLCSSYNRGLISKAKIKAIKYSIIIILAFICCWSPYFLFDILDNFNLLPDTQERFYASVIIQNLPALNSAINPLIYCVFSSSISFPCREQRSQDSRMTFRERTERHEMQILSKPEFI
HTT cytoprotect – cytoprotection in Huntington HTT-Q103 PC12 cell model; Potency, µM (titrated, usually from 56.4 µM), for inactives: cytoprotection (ATP increase), usual class: activators; hit rate 0.14% among 230,000; PC12 HTT-Q103 induced, cytoprotection, ATP luminescence, 40 h; AID 1471; further: potency means the concentration at half of the fitted maximal effect; % of control where 0% means no effect; nearly all actives have a fitted effect of over 45% in size
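ATP quantification (ATPlite) reports survival of PC12 cells in which tebufenozide, 100 nM final, switches on Htt exon 1 with 103 glutamines linked to GFP; compounds are titrated.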
PNC assembly inh – inhibitors of perinucleolar compartment assembly; hit rate 3.1% among 140,000; activity change (PNC), negative = inhibition, % at 10 µM; PC3M PTB-GFP, PNC prevalence imaging, 16 h; stronger effect = lower value;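 active means readout at or below -70, meaning at least 70% loss of cells showing the perinucleolar compartment, a nuclear body marking cancer cells; inconclusive means readout between -30 and a set limit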;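 further: plate controls were DMSO wells for no effect and camptothecin positive control wells for full effect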
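Compounds are pinned in duplicate onto adhered PC3M cells stably expressing GFP-tagged PTB and incubated 16 h at 37 C. Cells are then fixed, nuclei stained with Hoechst, and PNC-positive cells counted.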
An asterisk follows results filed as active; ? = inconclusive; / = no result given; [ ] = another dose, or the depositor's remark. Unless noted, the call rests on the fitted dose curve; in most records, active means well fitted curve in the direction sought with a large enough effect; inconclusive means small, poorly fitted or top-dose-only effect, or another doubt; inactive means no such curve, though single readings can be large; an effect the other way counts as inactive or inconclusive.

SMILES	12-hLO inh	IMPase inh	HTT aggregate	NPSR antagonist	HTT cytoprotect	PNC assembly inh
CCN(CC)C(=O)c1sc(NC(=O)c2cccnc2)c(C(=O)OC)c1C	7.3%	/	-12.9%	11.3%	-1.0%[10 µM]	1.3
CC(=O)OCC(=O)[C@@]1(O)CCC2C3CCC4=CC(=O)CC[C@]4(C)C3C(O)C[C@]21C (stereo partly drawn)	-1.4%	/	/	/	-34.0%	/
CCOC(=O)c1c(-c2cccs2)csc1NC(=O)c1ccco1	5.2%	-5.5	7.4%	20.0%[46.1 µM]	-10.6%[10 µM]	-100.0*
COc1ccc(-c2ccc3c(N)c(C(=O)NCc4ccc(Cl)cc4)sc3n2)cc1	/	-8.5	/	/	/	/
c1ccc(CN2CCN(CCOCCOc3ccc4c(c3)CCC4)CC2)cc1	/	/	-2.5%	-6.7%	-17.7%	/
O=C1CCCC2=C1C1(CCCCC1)N=C(Nc1nc3ccccc3s1)N2	-1.2%	-3.4	19.0%	-3.5%[46.1 µM]	-2.0%	31.3
COc1ccccc1N1CCN(S(=O)(=O)c2ccc3nc(-c4ccccc4)[nH]c3c2)CC1	-4.3%	/	?	-11.8%	/	-113.4*
COc1ccc(OCc2nn3c(Cn4cnc5ccccc54)nnc3s2)cc1	-0.3%	10.9	25.1µM*	-4.8%[46.1 µM]	-31.5%	42.8
COc1ccc(CC2(CO)CCN(S(=O)(=O)c3sccc3C)CC2)cc1	/	/	10.6%[9.22 µM]	0.6%	16.4%[10 µM]	/
C=CCN=c1scc(-c2ccc3c(c2)NC(=O)CO3)n1/N=C(\C)c1ccccn1	/	/	5.01µM*	-32.9%	-52.7%[10 µM]	/
CCOC(=O)c1ccc(NC(=O)c2ccc(-c3cccc(Cl)c3C)o2)cc1	/	-7.4	/	/	/	/
CCOC(=O)c1c(C)nc2sc3c(=O)n(-c4ccc(OC)cc4)nnc3c2c1-c1ccc(OC)cc1	-10.7%	-0.2	0.7%	-13.6%[46.1 µM]	-21.3%	-106.0*
CCCSc1nnc(Sc2nnnn2-c2ccccc2)s1	-4.4%	-3.4	22.4µM*	-12.8%[46.1 µM]	-57.6%[10 µM]	9.4
CCn1c(C)nc2cc(C(=O)NNC(=S)Nc3ccc(OC)cc3)ccc21	/	/	24.5%	1.7%	7.4%[10 µM]	/
Cc1ccc(S(=O)(=O)N2CCC(=O)N(CCOCc3cccc(C(F)(F)F)c3)CC2)cc1	-2.9%	/	-7.9%	-25.6%	/	-81.3*
Cn1c(SCC(=O)NCCN2C(=O)CSC2=O)nnc1-c1ccccc1	1.8%	/	8.1%	17.5%	10.6%[10 µM]	-81.7*
O=S(=O)(c1ccccc1)c1ccccc1/C=N\O	-5.2%	5.4	?	15.3%[46.1 µM]	-7.3%	-96.0*
Cc1cccc(NCCNc2cccc(C)c2)c1	2.6%	7.7	?	-6.7%[46.1 µM]	-60.9%	8.2
COc1ccc2[nH]cc(C(=O)CN3CCCC(C)C3)c2c1 (stereo not drawn)	-2.3%	-2.4	2.3%	-10.2%[46.1 µM]	-8.7%[0.074 µM]	32.0
CC(N1CCOC1=O)S(=O)(=O)c1ccccc1 (stereo not drawn)	-15.7%	-0.3	-14.9%	-4.1%[46.1 µM]	-2.8%	-110.2*
Cc1cc2ccccc2n1CCNC(=O)C(C)Oc1ccccc1 (stereo not drawn)	-13.7%	-20.3	?	-21.2%[46.1 µM]	10.2%[10 µM]	-108.4*
Cn1cc([N+](=O)[O-])c(C(=O)Nc2cc(Oc3ccccc3)cc([N+](=O)[O-])c2)n1	-2.0%	/	44.1%[9.22 µM]	-31.8%	?	-125.2*
CC(=O)OCC(=O)[C@@]1(O)[C@H](OC(C)=O)C[C@H]2[C@@H]3CCC4=CC(=O)C=C[C@]4(C)[C@@]3(F)[C@@H](O)C[C@@]21C	-1.4%[0.00818 µM]	/	/	/	-74.9%	/
CCCCN(c1ccccc1)S(=O)(=O)c1ccc2c(c1)CCN2C(=O)CCC(=O)O	-1.7%	6.7	-19.9%	-14.0%[46.1 µM]	9.0%[10 µM]	-83.1*
Cc1ccc(N(C(=O)Cc2cccs2)C(C(=O)NC2CCCCC2)c2ccccn2)cc1C (stereo not drawn)	-0.3%	/	-19.1%	-38.7%	35.0%[10 µM]	?
SMILES	12-hLO inh	IMPase inh	HTT aggregate	NPSR antagonist	HTT cytoprotect	PNC assembly inh
COc1cccc(N2CCN(CC(=O)c3c[nH]c4ccc(OC)cc34)CC2C)c1 (stereo not drawn)	?	-17.0	35.5µM*	?	-17.6%[0.074 µM]	25.5
Cc1cccc(CN2CCC(CNC(=O)CCNC(=O)Cn3ccc4ccccc4c3=O)CC2)c1	0.6%	-0.7	0.2%	-9.1%[46.1 µM]	19.2%[10 µM]	?
Cc1cccc(NC(=O)Cn2c(=O)n(CC3CCC(C(=O)NCCc4ccccc4)CC3)c(=O)c3ccccc32)c1C (stereo not drawn)	/	5.4	/	/	/	/
COCCNC(C(=O)Nc1ccc([N+](=O)[O-])cc1Br)c1ccccc1 (stereo not drawn)	-2.9%	/	2.1%	-25.6%	-13.6%[10 µM]	-7.2
CCOC(=O)CSc1nc2cc(C(=O)N3CCCC3)ccc2c(=O)n1Cc1ccccc1	1.2%	8.6	2.7%	-22.9%[46.1 µM]	5.3%	23.9
COc1cc(NC(=O)Cn2nc(C(F)(F)F)c3c2CCC3)cc(OC)c1OC	/	-10.1	/	/	/	/
Cc1ccc(NC(=O)Cc2nn(C)c(=O)c3ccccc23)cc1F	0.4%	4.7	3.55µM*	2.2%[46.1 µM]	-27.2%	22.5
COc1cc2c(C(=O)N3CCN(Cc4ccc5c(c4)OCO5)CC3)cn(C)c(=O)c2cc1OC	-2.2%	-1.3	-3.3%	-15.8%[46.1 µM]	1.6%[10 µM]	55.1
O=C(Nc1ccccc1C(F)(F)F)C1CC(=O)N(c2ccccc2F)C1 (stereo not drawn)	1.4%	14.4	-3.2%	-2.5%[46.1 µM]	8.2%[0.074 µM]	-80.8*
CCCCCCCNC(=O)c1ccc(N2CCC3(CC2)OCCO3)c([N+](=O)[O-])c1	-3.7%	7.2	-6.9%	-37.6%	2.6%[10 µM]	-119.3*
CCOc1ccc(NC(=NCc2ccc3c(c2)OCO3)SC2CC(=O)N(c3ccccc3)C2=O)cc1 (stereo not drawn)	-3.0%	-9.3	-7.7%	?	34.7%[10 µM]	-100.0*
O=C(Nc1ccc(Cl)cc1)C1CCC(CNS(=O)(=O)c2ccc(Br)s2)CC1 (stereo not drawn)	/	15.0	/	/	/	/

Bioassay records as filed in PubChem BioAssay.
